# Pol beta inh: inhibitors of human DNA polymerase beta; Pol beta primer extension/strand displacement, fluorescence kinetic; Potency, µM (series often up to 114 µM), inactives show at the top dose activity change, negative = inhibition, actives largely listed as inhibitors; hit rate 1.3% among 340,000; AID 485314; further: on the % scale 0 is the no-effect control and ±100 the full control effect
#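 Preincubation: enzyme (10 nM) with compound, 15 min, RT. Reaction: substrate added to 50 nM final. Reads: 0 and 10 min. Analysis: normalized, Hill fit.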
# L3MBTL1 inh: L3MBTL1 (human) inhibition; Q9Y468; Potency, µM (doses to about 57.1 µM), for the others: at the highest dose activity, negative = inhibition, most hits filed as inhibitors; AlphaScreen L3MBTL1–H3K9me1 peptide binding; AID 485360; hit rate 0.66% among 230,000; further: on the % scale 0 is the no-effect control and ±100 the full control effect; nearly all actives have a fitted effect of over 60% in size
#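 Read-out is AlphaScreen signal from streptavidin donor and nickel chelate acceptor beads (10 ug/mL final each) bridging L3MBTL1 (50 nM) and biotinylated K9-monomethylated H3(1-15) peptide (75 nM), after 30 min compound exposure at room temperature.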
# POLK inh: DNA polymerase kappa (human) inhibition; hit rate 0.53% among 400,000; AID 588579; purified Pol kappa, fluorescent DNA synthesis assay, 10 min; Potency, µM (highest dose often 107 µM), without a hit: at the highest dose activity, negative = inhibition, actives largely listed as inhibitors; Q9UBT6; further: on the % scale 0 is the no-effect control and ±100 the full control effect
#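 10 nM Pol kappa preincubated 15 min at room temperature with compounds, then reaction started with substrate at 50 nM final. Fluorescence read kinetically at 0 and 10 min; buffer-only wells served as negative control.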
# APEX1 inh: blocks human APE1 abasic DNA cleavage; P27695; recombinant APE1, TAMRA/BHQ-2 abasic DNA cleavage fluorescence; Potency, µM (top dose mostly 65.8 µM), for inactives: top-dose activity change, negative = inhibition, most hits filed as inhibitors; hit rate 0.35% among 350,000; AID 2517;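 further: plate controls were vehicle for no effect and reference inhibitor for full effect; nearly all actives have a fitted effect of over 55% in size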
#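 APE1 at 0.75 nM final was preincubated with compound 15 min at room temperature, then 50 nM double-stranded THF abasic-site substrate (5'-TAMRA/3'-BHQ-2) was added. Fluorescence (ex 525/em 598 nm) was read kinetically; third-minus-first read gave activity.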
# POLH inh: inhibitors of human DNA polymerase eta; recombinant Pol eta, fluorescent DNA replication assay; Potency, µM (top dose mostly 114 µM), for inactives: at the highest dose activity change, negative = inhibition, most hits filed as inhibitors; hit rate 1.2% among 390,000; AID 588591; further: on the % scale 0 is the no-effect control and ±100 the full control effect
#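 Pol eta (10 nM) was preincubated with compounds for 15 min at room temperature, after which fluorescent replication substrate (50 nM final) was added to start the reaction. Fluorescence was read kinetically at 0 and 10 min.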
# Pol iota inh: DNA polymerase iota (human) inhibition; Pol iota fluorescent replication assay, 10 min; hit rate 1% among 390,000; Potency, µM (doses to about 115 µM), for inactives: at the highest dose activity, negative = inhibition, most hits filed as inhibitors; Q9UNA4; AID 588590
# Target sequence (Q9UNA4 whole entry, looked up): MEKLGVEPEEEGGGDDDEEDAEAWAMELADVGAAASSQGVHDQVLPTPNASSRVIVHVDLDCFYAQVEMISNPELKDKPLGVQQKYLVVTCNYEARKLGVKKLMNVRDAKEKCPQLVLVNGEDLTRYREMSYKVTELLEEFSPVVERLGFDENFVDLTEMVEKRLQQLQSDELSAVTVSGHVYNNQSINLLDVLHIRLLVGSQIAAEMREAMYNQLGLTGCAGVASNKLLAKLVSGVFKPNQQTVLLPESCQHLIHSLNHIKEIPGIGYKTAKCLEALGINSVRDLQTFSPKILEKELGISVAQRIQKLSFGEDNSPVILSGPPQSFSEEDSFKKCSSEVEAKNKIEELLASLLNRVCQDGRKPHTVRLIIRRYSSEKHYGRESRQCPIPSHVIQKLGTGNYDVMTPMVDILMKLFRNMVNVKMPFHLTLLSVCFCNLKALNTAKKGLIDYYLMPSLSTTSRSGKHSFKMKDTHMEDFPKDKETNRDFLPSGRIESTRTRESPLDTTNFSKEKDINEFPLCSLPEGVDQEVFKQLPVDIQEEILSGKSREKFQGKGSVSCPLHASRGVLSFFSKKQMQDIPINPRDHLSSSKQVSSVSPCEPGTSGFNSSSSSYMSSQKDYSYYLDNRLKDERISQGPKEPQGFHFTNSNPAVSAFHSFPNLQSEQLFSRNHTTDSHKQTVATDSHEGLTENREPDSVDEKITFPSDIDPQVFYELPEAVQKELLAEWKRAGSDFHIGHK
#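 Fluorescent replication assay read twice, at 0 min and 10 min after adding 50 nM (final) substrate. Enzyme (10 nM) and compounds were first incubated 15 min at room temperature; enzyme-free buffer wells were negative controls.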
# * marks the source's active call; other numbers are inactive results; u = inconclusive; x = no result shown; ! = not confirmed by another sample; [ ] = another dose, or the depositor's remark. Sampled rows, rich in hits. Any-hit rate of the full collection: about 2.5%. The call rests on the fitted dose curve; in most records, active means well fitted curve in the direction sought with a large enough effect; inconclusive means small, poorly fitted or top-dose-only effect, or another doubt; inactive means no such curve, though single readings can be large; an effect the other way counts as inactive or inconclusive. Potency means the concentration at half of the fitted maximal effect.
SMILES,Pol beta inh,L3MBTL1 inh,POLK inh,APEX1 inh,POLH inh,Pol iota inh
CC/C(CC(c1ccccc1)c1c(O)c2ccccc2oc1=O)=N\NC(N)=S (configuration not stated),u,-10%,u,25µM*,28µM*,u
CC1(C)CC(=O)C(C2(O)C(=O)NC(=O)NC2=O)=C(O)C1,13%,-13%,0%,-4%,4%,8.9µM*
CCN(c1ccc(C)cc1C)S(=O)(=O)c1nnc(NC(=O)c2ccco2)s1,-25%,x,-26%,-7%,79µM*,u
CCC(C)N1C(=O)/C(=C\c2cc3c4c(c2)CCCN4CCC3)C(=O)NC1=S (configuration not stated),45µM*,-26%,-34%,3%,u,u
Cn1cc(/C=C2\C(=O)NC(=O)N(c3ccccc3)C2=O)c2ccccc21,-7%,x,-19%,14%,25µM*,u
COc1ccc2c(c[n+](C)c3c4cc5c(cc4ccc23)OCO5)c1OC,28µM*,x,-7%[60.1 µM],15%,u,u
CCC12CCN(C)CC1Oc1c(C)cccc12 (configuration not stated),x,x,x,12%,x,x
OCCNc1c2c(nc3ccccc13)CCCC2,25%,-1%,9%,-2%,-8%,1%
N#C/C(=C/c1ccc(O)c(O)c1)C(N)=S,x,x,1.7µM*,x,x,x
O=[N+]([O-])c1ccccc1O,x,x,x,0%,x,x
O=c1cc(C2CCNCC2)[nH][nH]1,3%,x,0%,1%,14%,0.89µM*
CCOc1ccc(N2C(=O)NC(=O)/C(=C\c3ccc(N4CCCCC4)o3)C2=O)cc1,4%[57.1 µM],8%,-5%,2%,-21%,31%
COc1ccc(P2(=O)Nc3ccccc3N2)cc1,40µM*,-12%,-32%,-3%,-9%,91%
C[C@H]1CC[C@]2(NC1)O[C@H]1C[C@H]3[C@@H]4CC[C@H]5C[C@@H](O)CC[C@]5(C)[C@H]4CC[C@]3(C)[C@H]1[C@@H]2C,x,x,x,-4%,x,x
CCOc1ccc(-c2nc3ccc(-c4nc5ccc(N6CCN(C)CC6)cc5[nH]4)cc3[nH]2)cc1,x,x,0.3µM*,13%,x,x
O=C(O)c1cc([N+](=O)[O-])cc([N+](=O)[O-])c1O,x,x,15%[60.1 µM],-4%,x,x
O=C(CCCCCCCCCCC(=O)NCc1cccnc1)NCc1cccnc1,0%,-6%,3%,u,-13%,7%
ClCc1ccccn1,x,x,x,4%,x,x
Cc1cc(Oc2cc(NN3CCCCC3)c([N+](=O)[O-])cc2[N+](=O)[O-])ccc1[N+](=O)[O-],40µM*,u,-21%,30%,-11%,u
CNc1cc(Cl)c2nonc2c1[N+](=O)[O-],89µM*,0%,-25%,-2%,-13%,10µM*
CN(C)C1C(=O)C(C(N)=O)=C(O)C2(O)C(=O)C3=C(O)c4c(O)cccc4C(C)(O)C3C(O)C12 (configuration not stated),11µM*,x,-4%,-21%,-9%,-8%
O=C1NC(=S)N(c2ccc(F)cc2)C(=O)/C1=C/c1ccco1,0.56µM*,-94%,x,0.21µM*,x,x
O=[N+]([O-])c1cc(O)c(O)c([N+](=O)[O-])c1,5%[57.1 µM],-7%,16µM*!,u,u,u
CCOc1ccc(Nc2ncnc3c2nnn3Cc2ccccc2)cc1,10%,3%[2.29 µM],5%,42%,-8%,u
O=C1NC(=O)C(=Cc2ccc(-c3ccc(Cl)cc3)o2)C(=O)N1,43%,12%,-4%,-12%,79µM*,11µM*
O=C1NC(=S)N(c2ccc(Cl)cc2)C(=O)/C1=C/N1CCN(C(=O)c2ccco2)CC1,-2%,1%,-4%,-6%,-13%,u

# Bioassay records (PubChem)
